Assay results taken from the supplement of paper PMC8728848.
About 410 targets per protein were measured; listed, in parts, are those with the strongest signals and a random draw of the rest.

B1: Gal 3 (Homo sapiens), P17931 (protein)
chain: MADNFSLHDALSGSGNPNPQGWPGAWGNQPAGAGGYPGASYPGAYPGQAPPGAYPGQAPPGAYHGAPGAYPGAPAPGVYPGPPSGPGAYPSSGQPSAPGAYPATGPYGAPAGPLIVPYNLPLPGGVVPRMLITILGTVKPNANILDFQRGNDVAFHFNPRFNENNRRVIVCNTKLDNNWGREERQSVFPFESGKPFKIQVLVEPDHFKVAVNDAHLLQYNHRVKKLNEISKLGISGDIDLTSASYTMI
B2: mLPHN-1 (Mus musculus), Q80TR1 (protein)
chain: MARLAAALWSLCVTTVLVTSATQGLSRAGLPFGLMRRELACEGYPIELRCPGSDVIMVENANYGRTDDKICDADPFQMENVQCYLPDAFKIMSQRCNNRTQCVVVAGSDAFPDPCPGTYKYLEVQYDCVPYIFVCPGTLQKVLEPTSTHESEHQSGAWCKDPLQAGDRIYVMPWIPYRTDTLTEYASWEDYVAARHTTTYRLPNRVDGTGFVVYDGAVFYNKERTRNIVKYDLRTRIKSGETVINTANYHDTSPYRWGGKTDIDLAVDENGLWVIYATEGNNGRLVVSQLNPYTLRFEGTWETGYDKRSASNAFMVCGVLYVLRSVYVDDDSEAAGNRVDYAFNTNANREEPVSLAFPNPYQFVSSVDYNPRDNQLYVWNNYFVVRYSLEFGPPDPSAGPATSPPLSTTTTARPTPLTSTASPAATTPLRRAPLTTHPVGAINQLGPDLPPATAPAPSTRRPPAPNLHVSPELFCEPREVRRVQWPATQQGMLVERPCPKGTRGIASFQCLPALGLWNPRGPDLSNCTSPWVNQVAQKIKSGENAANIASELARHTRGSIYAGDVSSSVKLMEQLLDILDAQLQALRPIERESAGKNYNKMHKRERTCKDYIKAVVETVDNLLRPEALESWKDMNATEQVHTATMLLDVLEEGAFLLADNVREPARFLAAKQNVVLEVTVLNTEGQVQELVFPQEYPSENSIQLSANTIKQNSRNGVVKVVFILYNNLGLFLSTENATVKLAGEAGTGGPGGASLVVNSQVIAASINKESSRVFLMDPVIFTVAHLEAKNHFNANCSFWNYSERSMLGYWSTQGCRLVESNKTHTTCACSHLTNFAVLMAHREIYQGRINELLLSVITWVGIVISLVCLAICISTFCFLRGLQTDRNTIHKNLCINLFLAELLFLVGIDKTQYEVACPIFAGLLHYFFLAAFSWLCLEGVHLYLLLVEVFESEYSRTKYYYLGGYCFPALVVGIAAAIDYRSYGTEKACWLRVDNYFIWSFIGPVSFVIVVNLVFLMVTLHKMIRSSSVLKPDSSRLDNIKSWALGAIALLFLLGLTWAFGLLFINKESVVMAYLFTTFNAFQGVFIFVFHCALQKKVHKEYSKCLRHSYCCIRSPPGGTHGSLKTSAMRSNTRYYTGTQSRIRRMWNDTVRKQTESSFMAGDINSTPTLNRGTMGNHLLTNPVLQPRGGTSPYNTLIAESVGFNPSSPPVFNSPGSYREPKHPLGGREACGMDTLPLNGNFNNSYSLRSGDFPPGDGGPEPPRGRNLADAAAFEKMIISELVHNNLRGASGGAKGPPPEPPVPPVPGVSEDEAGGPGSADRAEIELLYKALEEPLLLPRAQSVLYQSDLDESESCTAEDGATSRPLSSPPGRDSLYASGANLRDSPSYPDSSPEGPNEALPPPPPAPPGPPEIYYTSRPPALVARNPLQGYYQVRRPSHEGYLAAPSLEGPGPDGDGQMQLVTSL

Experiments:
Assay in all cases: glycan array binding signal (z-score within array); higher = stronger binding
Settings in all cases: glycan notation: IUPAC condensed, linker removed
[1] = target: Neu5Ac(a2-3)Gal(b1-3)GlcNAc(b1-3)GalNAc
Procedure, shortened: (§1)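 Arrays were curated from the Consortium for Functional Glycomics database, 3228 in total, and kept only where the protein sequence was available. Binding is expressed as a within-array Z-score. This score was averaged across arrays of the same protein sequence at different concentrations or buffers and across linkers, and negative values can be read as non-binding.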

[2] = target: Neu5Ac(a2-3)Gal(b1-4)GlcNAc(b1-3)Gal(b1-4)GlcNAc(b1-3)Gal(b1-4)GlcNAc
Procedure, shortened: as §1

[3] = target: Neu5Ac(a2-3)Gal(b1-4)[Fuc(a1-3)]GlcNAc
Procedure, shortened: as §1

[4] = target: Neu5Ac(a2-3)Gal6S(b1-4)GlcNAc
Procedure, shortened: as §1

[5] = target: Neu5Ac(a2-6)Gal(b1-4)GlcNAc(b1-2)Man(a1-6)[Gal(b1-4)GlcNAc(b1-2)Man(a1-3)]Man(b1-4)GlcNAc(b1-4)GlcNAc
Procedure, shortened: as §1

[6] = target: Neu5Ac(a2-6)Gal(b1-4)GlcNAc(b1-3)Gal(b1-4)[Fuc(a1-3)]GlcNAc(b1-3)Gal(b1-4)[Fuc(a1-3)]GlcNAc
Procedure, shortened: as §1

Neu5Gc(a2-6)GalNAc = target: Neu5Gc(a2-6)GalNAc
Procedure, shortened: as §1

[7] = target: Fuc(a1-2)Gal(b1-3)GlcNAc(b1-3)Gal(b1-4)Glc
Procedure, shortened: as §1

[8] = target: Fuc(a1-2)[Gal(a1-3)]Gal(b1-3)GlcNAc
Procedure, shortened: as §1

[9] = target: Fuc(a1-2)[Gal(a1-3)]Gal(b1-4)Glc
Procedure, shortened: as §1

Gal(b1-3)Gal(b1-4)GlcNAc = target: Gal(b1-3)Gal(b1-4)GlcNAc
Procedure, shortened: as §1

Gal(b1-3)GalNAc = target: Gal(b1-3)GalNAc
Procedure, shortened: as §1

[10] = target: Gal(b1-4)GalNAc(b1-3)[Fuc(a1-2)]Gal(b1-4)GlcNAc
Procedure, shortened: as §1

[11] = target: Gal(b1-4)GlcNAc(b1-3)Gal(b1-4)GlcNAc
Procedure, shortened: as §1

Gal3S(b1-3)GlcNAc = target: Gal3S(b1-3)GlcNAc
Procedure, shortened: as §1

Gal6S(b1-4)Glc6S = target: Gal6S(b1-4)Glc6S
Procedure, shortened: as §1

Gal6S(b1-4)GlcNAc = target: Gal6S(b1-4)GlcNAc
Procedure, shortened: as §1

GalNAc(b1-3)Gal = target: GalNAc(b1-3)Gal
Procedure, shortened: as §1

GlcNAc(b1-4)GlcNAc = target: GlcNAc(b1-4)GlcNAc
Procedure, shortened: as §1

Man(a1-2)Man(a1-3)Man = target: Man(a1-2)Man(a1-3)Man
Procedure, shortened: as §1

[12] = target: Man(a1-2)Man(a1-3)[Man(a1-2)Man(a1-6)]Man(a1-6)[Man(a1-2)Man(a1-2)Man(a1-3)]Man(b1-4)GlcNAc(b1-4)GlcNAc
Procedure, shortened: as §1

[13] = target: Neu5Ac(a2-3)Gal(b1-3)GlcNAc
Procedure, shortened: as §1

[14] = target: Neu5Ac(a2-3)Gal(b1-3)GlcNAc(b1-3)Gal(b1-3)GlcNAc
Procedure, shortened: as §1

[15] = target: Neu5Ac(a2-3)Gal(b1-3)[Fuc(a1-4)]GlcNAc
Procedure, shortened: as §1

[16] = target: Neu5Ac(a2-3)Gal(b1-3)[Neu5Ac(a2-3)Gal(b1-4)]GlcNAc
Procedure, shortened: as §1

[17] = target: Neu5Ac(a2-3)Gal(b1-4)GlcNAc(b1-3)Gal(b1-4)[Fuc(a1-3)]GlcNAc
Procedure, shortened: as §1

[18] = target: Neu5Ac(a2-3)Gal6S(b1-4)[Fuc(a1-3)]GlcNAc
Procedure, shortened: as §1

Neu5Ac(a2-3)GalNAc = target: Neu5Ac(a2-3)GalNAc
Procedure, shortened: as §1

[19] = target: Neu5Ac(a2-6)Gal(b1-4)GlcNAc
Procedure, shortened: as §1

[20] = target: Neu5Ac(a2-6)Gal(b1-4)GlcNAc(b1-2)Man(a1-6)[GlcNAc(b1-2)Man(a1-3)]Man(b1-4)GlcNAc(b1-4)GlcNAc
Procedure, shortened: as §1

[21] = target: Neu5Ac(a2-6)Gal(b1-4)GlcNAc(b1-3)Gal(b1-4)GlcNAc
Procedure, shortened: as §1

Row | Binder | glycan array binding signal (z-score) [1] | glycan array binding signal (z-score) [2] | glycan array binding signal (z-score) [3] | glycan array binding signal (z-score) [4] | glycan array binding signal (z-score) [5] | glycan array binding signal (z-score) [6] | glycan array binding signal (z-score) (Neu5Gc(a2-6)GalNAc) | glycan array binding signal (z-score) [7] | glycan array binding signal (z-score) [8] | glycan array binding signal (z-score) [9] | glycan array binding signal (z-score) (Gal(b1-3)Gal(b1-4)GlcNAc) | glycan array binding signal (z-score) (Gal(b1-3)GalNAc) | glycan array binding signal (z-score) [10] | glycan array binding signal (z-score) [11] | glycan array binding signal (z-score) (Gal3S(b1-3)GlcNAc) | glycan array binding signal (z-score) (Gal6S(b1-4)Glc6S) | glycan array binding signal (z-score) (Gal6S(b1-4)GlcNAc) | glycan array binding signal (z-score) (GalNAc(b1-3)Gal) | glycan array binding signal (z-score) (GlcNAc(b1-4)GlcNAc) | glycan array binding signal (z-score) (Man(a1-2)Man(a1-3)Man) | glycan array binding signal (z-score) [12] | glycan array binding signal (z-score) [13] | glycan array binding signal (z-score) [14] | glycan array binding signal (z-score) [15] | glycan array binding signal (z-score) [16] | glycan array binding signal (z-score) [17] | glycan array binding signal (z-score) [18] | glycan array binding signal (z-score) (Neu5Ac(a2-3)GalNAc) | glycan array binding signal (z-score) [19] | glycan array binding signal (z-score) [20] | glycan array binding signal (z-score) [21]
1 | B1 | -0.375 | 3.82 | -0.39 | -0.387 | -0.391 | -0.386 | -0.392 | – | – | – | – | – | – | – | – | – | – | – | – | – | – | – | – | – | – | – | – | – | – | – | –
2 | B2 | – | -0.433 | – | – | – | – | 1.3 | 0.213 | 15.8 | -0.219 | 0.16 | 0.025 | 1.66 | -0.105 | 2.08 | 1.13 | 1.27 | 0.793 | -0.282 | -0.173 | 0.551 | 0.014 | -0.317 | 0 | -0.26 | -0.402 | -0.065 | 0.587 | 0.157 | -0.261 | -0.422
